Common to all, as to assay: DAPPL (digital affinity profiling via proximity ligation, sequencing); 10 mM Tris-HCl pH 7.5, 50 mM NaCl, 1 mM DTT, 4% glycerol, room temperature, 30 min; GST-TFs on glutathione beads, 16-mer random dsDNA library, 0.1% formaldehyde crosslink after washing; high values mean tight binding
Test [1] deals with T1, FEV (Homo sapiens, UniProt Q99581 1-238).
T1 sequence: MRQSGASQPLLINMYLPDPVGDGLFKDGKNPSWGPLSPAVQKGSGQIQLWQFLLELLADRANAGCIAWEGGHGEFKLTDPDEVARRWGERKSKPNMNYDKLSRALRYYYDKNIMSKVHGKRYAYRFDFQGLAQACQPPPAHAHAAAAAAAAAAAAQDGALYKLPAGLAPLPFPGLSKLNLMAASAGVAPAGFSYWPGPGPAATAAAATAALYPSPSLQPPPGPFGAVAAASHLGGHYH
The settings on record: protein: recombinant; tags: N-terminal GST; dsDNA, one strand shown. The essentials: (§1)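 Pools were built from human transcription factors expressed in yeast as GST fusions, captured on glutathione beads and DNA-barcoded, along with a tag-only sample. Incubation with 200 nmole of a 16-mer random double-stranded DNA library lasted 30 min at room temperature in Tris/NaCl/DTT/glycerol buffer, and was followed by washing, 0.1% formaldehyde crosslinking, proximity ligation, PCR amplification and Illumina NextSeq500 sequencing. Binding signal is the quotient of each hexamer's read frequency for a factor and its frequency for the tag-only sample.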

Test [2] deals with ETV5 (Homo sapiens, UniProt P41161 1-510). Conditions: protein: recombinant; tags: N-terminal GST; dsDNA, one strand shown. The essentials: as §1
ETV5, sequence (P41161 whole entry): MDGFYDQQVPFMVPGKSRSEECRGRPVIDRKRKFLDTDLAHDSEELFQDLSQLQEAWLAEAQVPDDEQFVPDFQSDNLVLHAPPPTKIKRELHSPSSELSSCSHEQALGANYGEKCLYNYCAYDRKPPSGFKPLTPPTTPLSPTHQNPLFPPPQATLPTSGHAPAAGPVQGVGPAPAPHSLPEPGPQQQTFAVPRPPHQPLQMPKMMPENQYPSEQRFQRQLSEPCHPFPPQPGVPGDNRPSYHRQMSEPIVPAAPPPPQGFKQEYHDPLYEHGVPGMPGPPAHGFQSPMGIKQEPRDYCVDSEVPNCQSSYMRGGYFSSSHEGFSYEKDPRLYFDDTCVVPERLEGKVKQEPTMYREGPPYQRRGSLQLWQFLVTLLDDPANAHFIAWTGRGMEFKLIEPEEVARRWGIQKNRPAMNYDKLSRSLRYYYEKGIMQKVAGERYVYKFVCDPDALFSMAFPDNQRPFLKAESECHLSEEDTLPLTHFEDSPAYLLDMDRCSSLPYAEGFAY
The target of test [3] is HSF1 (Homo sapiens, UniProt Q00613 1-529). The settings on record: protein: recombinant; tags: N-terminal GST; chain copies: 3; dsDNA, one strand shown. The essentials: as §1
HSF1, sequence (Q00613 whole entry): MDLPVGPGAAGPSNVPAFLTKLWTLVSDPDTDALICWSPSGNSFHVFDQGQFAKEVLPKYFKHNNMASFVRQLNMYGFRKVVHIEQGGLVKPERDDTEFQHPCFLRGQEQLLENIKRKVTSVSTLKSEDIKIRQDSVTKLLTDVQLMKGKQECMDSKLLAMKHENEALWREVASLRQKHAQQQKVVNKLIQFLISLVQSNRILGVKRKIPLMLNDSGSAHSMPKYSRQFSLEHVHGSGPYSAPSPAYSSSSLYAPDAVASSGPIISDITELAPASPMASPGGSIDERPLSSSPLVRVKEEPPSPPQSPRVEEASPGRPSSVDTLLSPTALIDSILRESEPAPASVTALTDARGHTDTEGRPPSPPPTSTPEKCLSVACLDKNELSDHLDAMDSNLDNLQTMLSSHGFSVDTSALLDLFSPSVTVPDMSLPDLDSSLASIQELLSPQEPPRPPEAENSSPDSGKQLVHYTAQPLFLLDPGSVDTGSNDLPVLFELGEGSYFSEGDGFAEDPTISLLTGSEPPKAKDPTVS
The target of test [4] is T2, SPIC (Homo sapiens, UniProt Q8N5J4 1-248).
T2 sequence: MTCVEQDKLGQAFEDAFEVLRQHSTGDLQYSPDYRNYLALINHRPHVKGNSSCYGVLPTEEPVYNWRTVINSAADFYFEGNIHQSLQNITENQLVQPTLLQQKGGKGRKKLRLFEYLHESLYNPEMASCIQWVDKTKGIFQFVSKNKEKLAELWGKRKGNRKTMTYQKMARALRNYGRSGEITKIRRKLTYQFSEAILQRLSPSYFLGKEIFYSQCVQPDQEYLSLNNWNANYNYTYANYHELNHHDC
Conditions: protein: recombinant; tags: N-terminal GST; dsDNA, one strand shown. The essentials: as §1

Test [5] has as its target ELF4 (Homo sapiens, UniProt Q99607 1-663). The settings on record: protein: recombinant; tags: N-terminal GST; dsDNA, one strand shown. In a few lines:
as §1

The target in test [6] is T3, ELK4 (Homo sapiens, UniProt P28324-2 1-405).
T3 sequence: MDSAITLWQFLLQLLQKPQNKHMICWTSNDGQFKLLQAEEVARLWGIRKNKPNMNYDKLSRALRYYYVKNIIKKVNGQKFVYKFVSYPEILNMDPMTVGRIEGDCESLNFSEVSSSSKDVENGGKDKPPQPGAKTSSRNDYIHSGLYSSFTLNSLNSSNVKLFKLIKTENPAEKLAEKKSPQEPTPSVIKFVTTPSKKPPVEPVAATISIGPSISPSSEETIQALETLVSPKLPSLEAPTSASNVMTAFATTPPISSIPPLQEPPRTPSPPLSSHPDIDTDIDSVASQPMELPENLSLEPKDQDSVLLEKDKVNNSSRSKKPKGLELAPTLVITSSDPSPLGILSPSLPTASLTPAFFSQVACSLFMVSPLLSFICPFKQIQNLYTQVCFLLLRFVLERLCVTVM
Conditions: protein: recombinant; tags: N-terminal GST; dsDNA, one strand shown. In a few lines: as §1

In test [7] the target is T4, ETV2 (Homo sapiens, UniProt O00321 1-342).
T4 sequence: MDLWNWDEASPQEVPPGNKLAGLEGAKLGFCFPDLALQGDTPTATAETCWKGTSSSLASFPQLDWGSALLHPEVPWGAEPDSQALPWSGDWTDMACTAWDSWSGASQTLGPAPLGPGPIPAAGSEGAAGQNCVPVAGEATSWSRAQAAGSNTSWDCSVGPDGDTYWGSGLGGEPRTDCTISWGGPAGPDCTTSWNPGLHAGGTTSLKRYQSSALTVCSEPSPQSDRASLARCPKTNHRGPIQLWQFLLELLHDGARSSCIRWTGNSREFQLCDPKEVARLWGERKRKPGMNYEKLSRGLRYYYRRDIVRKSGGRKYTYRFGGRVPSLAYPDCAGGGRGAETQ
Conditions: protein: recombinant; tags: N-terminal GST; dsDNA, one strand shown. The essentials: as §1

Test [8] addresses T5, ELF3 (Homo sapiens, UniProt P78545 1-371).
T5 sequence: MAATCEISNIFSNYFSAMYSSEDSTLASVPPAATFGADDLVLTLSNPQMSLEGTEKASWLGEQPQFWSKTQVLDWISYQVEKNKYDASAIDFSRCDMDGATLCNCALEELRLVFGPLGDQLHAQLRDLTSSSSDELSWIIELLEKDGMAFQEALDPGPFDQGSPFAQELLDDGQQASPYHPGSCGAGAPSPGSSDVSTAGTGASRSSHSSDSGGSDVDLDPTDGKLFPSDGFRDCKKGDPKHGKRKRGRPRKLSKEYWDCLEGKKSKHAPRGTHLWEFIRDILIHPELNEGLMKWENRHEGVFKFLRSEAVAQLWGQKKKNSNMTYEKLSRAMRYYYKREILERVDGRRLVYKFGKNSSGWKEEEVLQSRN
The settings on record: protein: recombinant; tags: N-terminal GST; dsDNA, one strand shown. In a few lines: as §1

Test [9] concerns the target CRX (Homo sapiens, UniProt O43186 1-299). Conditions: protein: recombinant; tags: N-terminal GST; dsDNA, one strand shown. In a few lines: as §1
The target of test [10] is ETV1 (Homo sapiens, UniProt P50549 1-477). The settings on record: protein: recombinant; tags: N-terminal GST; dsDNA, one strand shown. In a few lines:
as §1

The target in test [11] is T6, ERF (Homo sapiens, UniProt P50548 1-548).
T6 sequence: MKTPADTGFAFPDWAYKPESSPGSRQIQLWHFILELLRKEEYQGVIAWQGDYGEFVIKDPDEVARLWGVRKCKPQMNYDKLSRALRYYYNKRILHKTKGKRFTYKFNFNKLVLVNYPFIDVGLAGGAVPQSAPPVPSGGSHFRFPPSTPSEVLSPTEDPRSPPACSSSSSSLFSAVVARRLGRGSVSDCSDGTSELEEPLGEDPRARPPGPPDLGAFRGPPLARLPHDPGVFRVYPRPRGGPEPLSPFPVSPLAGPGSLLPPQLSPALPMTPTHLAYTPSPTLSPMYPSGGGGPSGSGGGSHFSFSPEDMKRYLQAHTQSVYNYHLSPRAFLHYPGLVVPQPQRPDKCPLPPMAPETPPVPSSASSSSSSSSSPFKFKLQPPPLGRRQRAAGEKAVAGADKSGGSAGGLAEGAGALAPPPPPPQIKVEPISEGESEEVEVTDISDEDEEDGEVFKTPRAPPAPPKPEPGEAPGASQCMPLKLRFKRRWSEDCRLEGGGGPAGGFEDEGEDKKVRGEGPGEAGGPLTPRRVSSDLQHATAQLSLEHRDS
Conditions: protein: recombinant; tags: N-terminal GST; dsDNA, one strand shown. The essentials:
as §1

For test [12], the target named is T7, ETV3L (Homo sapiens, UniProt Q6ZN32 1-361).
T7 sequence: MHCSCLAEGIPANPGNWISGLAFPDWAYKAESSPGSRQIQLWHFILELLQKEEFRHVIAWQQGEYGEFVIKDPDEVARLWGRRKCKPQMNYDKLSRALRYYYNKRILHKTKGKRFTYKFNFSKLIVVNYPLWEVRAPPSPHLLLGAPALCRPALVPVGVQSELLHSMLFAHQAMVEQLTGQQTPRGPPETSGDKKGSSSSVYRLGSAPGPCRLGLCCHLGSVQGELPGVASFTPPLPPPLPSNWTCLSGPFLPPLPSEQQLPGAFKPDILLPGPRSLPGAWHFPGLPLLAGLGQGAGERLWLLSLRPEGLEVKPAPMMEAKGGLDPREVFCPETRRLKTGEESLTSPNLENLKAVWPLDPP
Conditions: protein: recombinant; tags: N-terminal GST; dsDNA, one strand shown. The essentials: as §1

For test [13], the target named is T8, ETS2 (Homo sapiens, UniProt P15036 1-469).
T8 sequence: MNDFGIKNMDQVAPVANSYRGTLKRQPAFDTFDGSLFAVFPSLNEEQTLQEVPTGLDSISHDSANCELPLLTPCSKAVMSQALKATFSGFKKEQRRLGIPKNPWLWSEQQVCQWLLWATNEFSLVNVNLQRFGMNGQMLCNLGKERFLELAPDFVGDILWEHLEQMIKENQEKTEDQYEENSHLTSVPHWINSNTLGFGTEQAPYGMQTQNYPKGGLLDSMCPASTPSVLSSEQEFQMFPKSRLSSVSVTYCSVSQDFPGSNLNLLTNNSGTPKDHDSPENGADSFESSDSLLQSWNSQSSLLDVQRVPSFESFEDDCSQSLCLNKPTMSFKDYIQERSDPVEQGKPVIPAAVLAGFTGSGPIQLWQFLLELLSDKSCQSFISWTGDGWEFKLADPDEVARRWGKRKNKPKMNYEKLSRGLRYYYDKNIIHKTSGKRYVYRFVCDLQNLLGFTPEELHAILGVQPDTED
Conditions: protein: recombinant; tags: N-terminal GST; dsDNA, one strand shown. The essentials: as §1

The target in test [14] is T9, SPDEF (Homo sapiens, UniProt O95238 1-335).
T9 sequence: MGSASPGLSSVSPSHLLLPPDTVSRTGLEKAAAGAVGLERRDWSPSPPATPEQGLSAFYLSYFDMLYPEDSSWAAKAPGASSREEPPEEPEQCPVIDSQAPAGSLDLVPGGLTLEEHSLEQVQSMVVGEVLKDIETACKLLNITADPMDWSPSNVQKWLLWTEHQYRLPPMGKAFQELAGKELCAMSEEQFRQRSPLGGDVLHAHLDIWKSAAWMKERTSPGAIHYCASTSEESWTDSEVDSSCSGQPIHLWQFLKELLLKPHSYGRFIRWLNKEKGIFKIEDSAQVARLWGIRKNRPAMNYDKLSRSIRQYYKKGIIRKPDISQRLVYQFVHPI
The settings on record: protein: recombinant; tags: N-terminal GST; dsDNA, one strand shown. The essentials:
as §1

In test [15] the target is T10, ETV7 (Homo sapiens, UniProt Q9Y603 1-341).
T10 sequence: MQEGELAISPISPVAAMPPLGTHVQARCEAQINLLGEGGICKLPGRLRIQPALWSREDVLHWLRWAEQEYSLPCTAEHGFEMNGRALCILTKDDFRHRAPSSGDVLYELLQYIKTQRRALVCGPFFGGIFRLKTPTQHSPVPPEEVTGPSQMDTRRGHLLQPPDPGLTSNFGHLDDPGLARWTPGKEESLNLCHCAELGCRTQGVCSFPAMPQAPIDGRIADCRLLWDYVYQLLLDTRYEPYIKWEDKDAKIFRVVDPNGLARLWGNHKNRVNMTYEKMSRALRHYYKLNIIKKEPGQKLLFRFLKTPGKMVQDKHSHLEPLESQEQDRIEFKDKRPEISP
The settings on record: protein: recombinant; tags: N-terminal GST; dsDNA, one strand shown. The essentials:
as §1

Test [16] deals with T11, ELF5 (Homo sapiens, UniProt Q9UKW6-2 1-255).
T11 sequence: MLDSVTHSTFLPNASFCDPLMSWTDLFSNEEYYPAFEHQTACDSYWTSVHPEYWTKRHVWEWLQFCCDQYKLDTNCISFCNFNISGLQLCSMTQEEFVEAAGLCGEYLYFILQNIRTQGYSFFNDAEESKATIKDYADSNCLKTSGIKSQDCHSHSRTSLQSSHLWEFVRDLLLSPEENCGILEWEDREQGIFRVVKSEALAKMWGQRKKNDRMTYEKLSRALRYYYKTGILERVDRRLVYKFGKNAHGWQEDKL
Conditions: protein: recombinant; tags: N-terminal GST; dsDNA, one strand shown. The essentials:
as §1

Test [17] has as its target T12, ETV3 (Homo sapiens, UniProt P41162-2 1-143).
T12 sequence: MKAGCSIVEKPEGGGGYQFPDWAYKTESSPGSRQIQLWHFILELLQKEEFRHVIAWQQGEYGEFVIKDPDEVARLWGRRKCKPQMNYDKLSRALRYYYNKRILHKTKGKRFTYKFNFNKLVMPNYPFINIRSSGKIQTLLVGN
The settings on record: protein: recombinant; tags: N-terminal GST; dsDNA, one strand shown. The essentials:
as §1

Test [18] concerns the target ETV6 (Homo sapiens, UniProt P41212 1-452). The settings on record: protein: recombinant; tags: N-terminal GST; dsDNA, one strand shown. In a few lines: as §1

CRX, sequence (O43186 whole entry): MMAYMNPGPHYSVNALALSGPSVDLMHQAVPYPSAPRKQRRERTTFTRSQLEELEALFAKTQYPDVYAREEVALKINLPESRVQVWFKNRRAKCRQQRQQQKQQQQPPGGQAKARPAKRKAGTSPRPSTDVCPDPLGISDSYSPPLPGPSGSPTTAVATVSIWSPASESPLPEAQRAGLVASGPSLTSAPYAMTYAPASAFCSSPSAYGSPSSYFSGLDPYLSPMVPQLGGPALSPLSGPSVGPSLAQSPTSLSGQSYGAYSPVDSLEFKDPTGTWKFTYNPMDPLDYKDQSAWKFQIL
ETV6, sequence (P41212 whole entry): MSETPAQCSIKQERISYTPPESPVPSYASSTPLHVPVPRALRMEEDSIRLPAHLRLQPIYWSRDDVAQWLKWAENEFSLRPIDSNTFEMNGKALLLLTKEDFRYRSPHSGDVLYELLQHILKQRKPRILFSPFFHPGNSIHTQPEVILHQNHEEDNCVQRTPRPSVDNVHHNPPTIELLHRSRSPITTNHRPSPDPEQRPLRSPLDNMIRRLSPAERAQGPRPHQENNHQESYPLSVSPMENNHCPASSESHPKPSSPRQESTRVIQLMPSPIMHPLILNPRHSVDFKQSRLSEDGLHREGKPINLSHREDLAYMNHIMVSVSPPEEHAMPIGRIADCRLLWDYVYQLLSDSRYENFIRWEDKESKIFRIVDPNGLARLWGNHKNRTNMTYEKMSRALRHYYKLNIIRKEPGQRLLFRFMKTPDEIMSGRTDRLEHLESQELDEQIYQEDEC
ETV1, sequence (P50549 whole entry): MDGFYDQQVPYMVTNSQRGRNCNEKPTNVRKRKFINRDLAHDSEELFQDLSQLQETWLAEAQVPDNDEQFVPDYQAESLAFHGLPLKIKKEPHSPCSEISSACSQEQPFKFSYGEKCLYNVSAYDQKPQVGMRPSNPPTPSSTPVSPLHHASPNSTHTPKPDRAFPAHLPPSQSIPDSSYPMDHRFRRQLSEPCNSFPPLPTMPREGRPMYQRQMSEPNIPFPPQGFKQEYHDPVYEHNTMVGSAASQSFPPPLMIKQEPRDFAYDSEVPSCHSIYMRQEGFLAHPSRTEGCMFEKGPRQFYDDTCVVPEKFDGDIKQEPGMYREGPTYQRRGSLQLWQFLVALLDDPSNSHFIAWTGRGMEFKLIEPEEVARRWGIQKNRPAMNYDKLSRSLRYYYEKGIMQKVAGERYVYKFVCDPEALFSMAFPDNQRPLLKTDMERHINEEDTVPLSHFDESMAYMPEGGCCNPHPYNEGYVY
ELF4, sequence (Q99607 whole entry): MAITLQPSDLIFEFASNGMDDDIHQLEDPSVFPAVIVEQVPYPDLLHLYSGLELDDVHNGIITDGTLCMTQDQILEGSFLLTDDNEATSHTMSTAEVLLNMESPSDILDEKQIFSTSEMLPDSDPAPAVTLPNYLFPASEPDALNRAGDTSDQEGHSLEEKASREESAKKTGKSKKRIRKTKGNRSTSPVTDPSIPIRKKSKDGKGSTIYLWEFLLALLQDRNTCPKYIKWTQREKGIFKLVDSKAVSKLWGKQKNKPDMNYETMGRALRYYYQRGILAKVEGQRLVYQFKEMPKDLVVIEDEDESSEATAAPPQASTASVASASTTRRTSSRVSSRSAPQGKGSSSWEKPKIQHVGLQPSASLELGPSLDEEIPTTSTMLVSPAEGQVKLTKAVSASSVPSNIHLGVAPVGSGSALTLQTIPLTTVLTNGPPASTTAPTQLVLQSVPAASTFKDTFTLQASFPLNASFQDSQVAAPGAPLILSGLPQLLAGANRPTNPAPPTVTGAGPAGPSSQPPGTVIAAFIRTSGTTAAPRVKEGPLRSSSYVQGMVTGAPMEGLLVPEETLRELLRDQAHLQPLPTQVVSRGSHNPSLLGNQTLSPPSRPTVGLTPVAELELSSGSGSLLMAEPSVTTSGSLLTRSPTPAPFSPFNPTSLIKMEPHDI

As for TTACCA, the binding signal in test [1] is 1.09 fold enrichment (6-mer frequency, TF over GST control); in [2] it was 1.04 fold enrichment (6-mer frequency, TF over GST control); in test [3] it was 1.47 fold enrichment (6-mer frequency, TF over GST control); in [4], 1.09 fold enrichment (6-mer frequency, TF over GST control); in test [5], 1.04 fold enrichment (6-mer frequency, TF over GST control); in [6], 1.04 fold enrichment (6-mer frequency, TF over GST control). The binding signal was 1.13 fold enrichment (6-mer frequency, TF over GST control) in [7]; 1.1 fold enrichment (6-mer frequency, TF over GST control) in test [8]; 1.74 fold enrichment (6-mer frequency, TF over GST control) in test [9]; 1.05 fold enrichment (6-mer frequency, TF over GST control) in [10]; 1.07 fold enrichment (6-mer frequency, TF over GST control) in test [11]; 1.07 fold enrichment (6-mer frequency, TF over GST control) in test [12]. Also, the binding signal in [13] is 1.13 fold enrichment (6-mer frequency, TF over GST control); in [14], 1.09 fold enrichment (6-mer frequency, TF over GST control); in test [15], 1.12 fold enrichment (6-mer frequency, TF over GST control); in test [16] it was 1.04 fold enrichment (6-mer frequency, TF over GST control); in test [17], 1.16 fold enrichment (6-mer frequency, TF over GST control); in test [18], 1.07 fold enrichment (6-mer frequency, TF over GST control).

For the origin of these results see PMC7862700, “An all-to-all approach to the identification of sequence-specific readers for epigenetic DNA modifications on cytosine”.
